Screening results from PubChem BioAssay.
Rows were chosen to be rich in hits. Some 21% of all compounds tested hit in one or more screens of this group.
NS1 inh – influenza NS1 inhibition; Potency, µM (series often up to 46.1 µM); 270,000 tested, 0.4% active; AID 2326; calls by dose curve; further: actives are rising curves; nearly all actives have a fitted effect of over 50% in size
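Recovery from NS1-induced slow growth read by OD600 in budding yeast switched to galactose assay medium (pH 6.0, -URA) at 1:100 dilution. Compound 23 nl per well; the matching strain lacking NS1 serves as control.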
Pf growth 96h – inhibits malaria parasite growth, 96 h; P. falciparum luciferase reporter growth, 96 h; Potency, µM (highest dose often 28.7 µM), hits mostly inhibitors; 320,000 tested, 6.9% active; AID 504834
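Two-generation exposure (96 h) targets delayed-death phenotype. Reporter parasites carrying integrated firefly luciferase, in red cells at 2% hematocrit and 0.05% parasitemia final, kept at 37 C, 5% CO2; luminescence loss indicates inhibition.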
FBPA Giardia inh – Giardia lamblia aldolase inhibition; Potency, µM (doses to about 59.6 µM), actives largely listed as inhibitors; 290,000 tested, 0.71% active; A8B2U2; purified Giardia FBPA; further: nearly all actives have a fitted effect of over 55% in size
Target sequence (A8B2U2 whole entry, looked up): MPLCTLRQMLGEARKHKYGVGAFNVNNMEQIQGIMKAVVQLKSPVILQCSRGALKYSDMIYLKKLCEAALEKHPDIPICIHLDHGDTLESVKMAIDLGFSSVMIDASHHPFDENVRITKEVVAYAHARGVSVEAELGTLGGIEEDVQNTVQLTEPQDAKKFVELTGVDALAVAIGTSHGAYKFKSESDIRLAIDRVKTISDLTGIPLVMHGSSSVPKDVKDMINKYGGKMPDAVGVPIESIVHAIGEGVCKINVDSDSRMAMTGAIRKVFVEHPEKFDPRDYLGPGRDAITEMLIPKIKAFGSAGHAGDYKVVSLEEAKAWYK
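Giardia FBPA (40 nM reagent) was preincubated 10 min at RT with compound (up to 57.5 uM final), then substrate plus GAPDH/TPI/NAD/arsenate coupling system with diaphorase/resazurin was added; resorufin fluorescence (525/598 nm) was read after 20 min.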
Pf growth 48h – inhibits P. falciparum growth in the first generation, 48 h; P. falciparum luciferase growth in erythrocytes, 48 h; AID 504832; 310,000 tested, 5.9% active; Potency, µM (titrated, usually from 28.7 µM), most hits filed as inhibitors
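Here the parasites carry a stable luciferase gene and grow inside erythrocytes in Albumax-based RPMI medium with compound for one erythrocytic cycle. Activity is scored as loss of luminescent signal.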
CHX counter – counter-screen hit for Shiga toxin inhibitors, cycloheximide. cell reporter, cycloheximide protein synthesis inhibition counterscreen. max response, %. 300,000 tested, 12% active; in the data active means max response mostly above about 13%, no sharp cut-off; inactive means mostly below about 14%; further: read at 38.3 µM for the half of the compounds with a filed dose
Shiga inhibitor – Shiga toxin inhibition | Vero cells, Shiga toxin protein synthesis inhibition reporter | inhibition, % at 38.7 µM | AID 2315 | 290,000 tested, 9.2% active; in the data active means inhibition mostly above about 28%, no sharp cut-off; inactive means mostly below about 43%
Large screens that a line does not name were inactive; ! = not confirmed by another sample. Unless noted, the call rests on the fitted dose curve; in most records, active means well fitted curve in the direction sought with a large enough effect; inconclusive means small, poorly fitted or top-dose-only effect, or another doubt; inactive means no such curve, though single readings can be large; an effect the other way counts as inactive or inconclusive.

N#C/C(=C(/O)CCCl)c1ccccn1	none (no result: NS1 inh)
Cc1cccc(N(C(=O)CCC(=O)Nc2cc(C)on2)C(C(=O)NC2CCCC2)c2ccc(C)o2)c1 (centres undefined)	Pf growth 48h inconclusive, CHX counter 26, Shiga inhibitor 28
Cc1ccc(O)c(Nc2c3ccccc3nc3ccccc23)c1	Pf growth 48h inconclusive, CHX counter 21, Shiga inhibitor 33
O=C(Nc1ccn(Cc2ccccc2)n1)c1cccc(Cn2cc([N+](=O)[O-])cn2)c1	none
CC1(C)CC(=O)C2=C(C1)N(c1ccc(F)cc1)C(=O)CC2c1ccsc1 (centres undefined)	Pf growth 96h 3.3µM (no result: Pf growth 48h)
COc1ccc(C(=O)NN2CCCCC2)cc1OC	none
C=CC(C1=CC(=O)C(OC)=C(OC)C1=O)c1ccccc1 (centres undefined)	FBPA Giardia inh 17.7µM (no result: NS1 inh, Pf growth 96h, Pf growth 48h, CHX counter, Shiga inhibitor)
CCCCc1nc2c(c3c1C[C@H](C)OC3)CN(C(=O)c1cc(I)ccc1F)CC2	none (no result: NS1 inh, Pf growth 96h, Pf growth 48h, CHX counter, Shiga inhibitor)
COCO/C=C(\NC(C)=O)c1ccccc1	none (no result: NS1 inh, FBPA Giardia inh, CHX counter, Shiga inhibitor)
CCOCCCNC(=O)c1cn(CC)c2ccc(S(=O)(=O)N3CCCC3)cc2c1=O	none (no result: FBPA Giardia inh)
CC(Oc1ccc(Cl)cc1)C(=O)Nc1ccc(S(=O)(=O)N2CCOCC2)cc1 (centres undefined)	Pf growth 48h 13µM
CC(C)(C)C(=O)NC(=S)NNC(=O)c1ccc(-c2ccccc2)cc1	Pf growth 48h inconclusive
CN1CCN(CC(=O)Nc2c(C(=O)C3CC3)oc3ccccc23)CC1	none
COc1ccc(C(=O)N2CCC3(CCN(Cc4ccc(C#N)cc4)CC3)CC2)cc1	none (no result: NS1 inh, Pf growth 96h, Pf growth 48h, CHX counter, Shiga inhibitor)
Cc1ccccc1NC(=O)NCCCCc1ccccc1	Pf growth 48h inconclusive, Shiga inhibitor 39
NS(=O)(=O)c1ccc(-c2ccc(C=C3C(=O)c4ccccc4C3=O)o2)cc1	none
CCN(CC(=O)Nc1ccccc1OC)CC(=O)Nc1ccccc1C(F)(F)F	Pf growth 48h inconclusive (no result: NS1 inh)
CCc1nc(SCc2cc(Cl)ccc2OC)n[nH]1	Pf growth 48h inconclusive
Cc1nn2c(-c3ccccc3)ccnc2c1-c1ccccc1	CHX counter 49, Shiga inhibitor 94 (no result: Pf growth 48h)
c1ccc(C(c2nnnn2C2CCCC2)N2CCCCCC2)nc1 (centres undefined)	none (no result: Pf growth 48h)
CC(C)(C)c1cc(C(=O)C[n+]2ccc(C(=O)NCCCO)cc2)cc(C(C)(C)C)c1O	none
Cc1noc(/C=C/Nc2ccc(F)cc2F)c1[N+](=O)[O-]	CHX counter 53.1, Shiga inhibitor 141.0 (no result: NS1 inh)
Cc1cccc(N/N=C/c2ccc(C)s2)c1	Pf growth 96h inconclusive, Pf growth 48h inconclusive, CHX counter 40, Shiga inhibitor 80
Cc1ccc2c(c1)c1c3n2CCCN(Cc2ccccc2)C3CCC1 (centres undefined)	Pf growth 48h 0.93µM (no result: Pf growth 96h)
O=C(CCCC(=O)N(c1ccc(F)cc1)C(C(=O)NC1CCCC1)c1ccc(O)cc1)Nc1ccccn1 (centres undefined)	none
Cc1cc(COc2ccccc2)oc1C(=O)O	none (no result: Shiga inhibitor)
CCCCCCCCc1ccc(-c2ccc(C(=O)O)cc2)cc1	FBPA Giardia inh inconclusive (no result: NS1 inh, Pf growth 96h, Pf growth 48h)
COc1ccc(NC(=O)c2sc(SCc3ccccc3)nc2N)cc1	CHX counter 22
COc1cccc(N/N=C/c2cccc(Br)c2O)c1	CHX counter 30, Shiga inhibitor 88
Cc1nc(-c2cccc(NC(=O)C3CCCCC3)c2)cs1	Pf growth 96h inconclusive, Shiga inhibitor 36
Cc1nc(SCC(=O)N2CC(=O)Nc3ccccc32)nc(C)c1C	none (no result: NS1 inh)
Cc1ccc(NC(=O)Nc2cccs2)cc1	Pf growth 96h 7.4µM, CHX counter 28, Shiga inhibitor 64
Cn1c(CN2CCN(c3cccc(Cl)c3)CC2)nc2ccccc21	Pf growth 96h inconclusive, Pf growth 48h 13.1µM
COc1ccc(-n2cc(-c3ccccc3)[n+]3c2CCCCC3)cc1	Pf growth 96h 0.93µM, Pf growth 48h 1µM (no result: NS1 inh)
CCc1ccc2c(c1)/C(=C/C(=O)c1cccs1)C(=O)N2	none
CCCCNC(=O)C(CC)(ONc1ccccc1C(F)(F)F)c1ccccc1OC (centres undefined)	Pf growth 96h inconclusive, Pf growth 48h 10.4µM (no result: NS1 inh, FBPA Giardia inh, CHX counter, Shiga inhibitor)
N/C(=N\OC(=O)c1ccc(Br)cc1)c1cccc([N+](=O)[O-])c1	Pf growth 96h inconclusive, CHX counter 26, Shiga inhibitor 20
CC(CCc1ccccc1)N1CCN(C)CC1 (centres undefined)	Pf growth 96h inconclusive, FBPA Giardia inh inconclusive
Cc1ccc(C(=O)N2CCN(S(=O)(=O)c3ccc(Br)cc3)CC2)o1	Pf growth 96h inconclusive, Pf growth 48h 6.57µM
CC1S/C(=N/N=C2CCCCC2)NC1=O (centres undefined)	CHX counter 30
Cc1nc(Nc2ccccc2O)c2oc3ccccc3c2n1	none
CC(C)CCCC(C)NC(C)C (centres undefined)	none (no result: NS1 inh, FBPA Giardia inh, CHX counter, Shiga inhibitor)
Cc1nnc(SCC(=O)Nc2ccc3c(c2)OCCO3)s1	Pf growth 48h inconclusive
CCc1nn(C(C)C(=O)NCCN2CCN(c3cccc(C)c3C)CC2)c(=O)c2cc3occc3n12 (centres undefined)	none
Cc1cc(C)nc(SCC(=O)c2ccc(F)cc2F)n1	Pf growth 48h inconclusive, CHX counter 20 (no result: Shiga inhibitor)
Cc1cccc(C)c1NC(=O)CN(C)C(=O)c1cccc(S(=O)(=O)N2CCN(c3ccccc3)CC2)c1	Pf growth 96h inconclusive
COc1ccc(CCNC(=O)CC(NS(=O)(=O)c2ccc(NC(C)=O)cc2)C(C)C)cc1OC (centres undefined)	Pf growth 96h inconclusive
COc1ccc(S(=O)(=O)N2CCOCC2)cc1NC(=O)CSc1cccc[n+]1[O-]	none
O=C(O)c1ccccc1-c1c2cc(Br)c(=O)c(Br)c-2oc2c(Br)c(O)c(Br)cc12	Pf growth 96h inconclusive, FBPA Giardia inh inconclusive (no result: NS1 inh)
Cc1ccc(S(=O)(=O)NCC(=O)OC(C)C(=O)NC2CCCCC2C)cc1C (centres undefined)	none (no result: NS1 inh, FBPA Giardia inh, CHX counter, Shiga inhibitor)
CC(Oc1ccc2c(-c3ccccc3)cc(=O)oc2c1)C(=O)NCC1CCC(C(=O)O)CC1 (centres undefined)	Pf growth 96h 3.3µM, Pf growth 48h 5.2µM!
Cn1c(N)c(C(=O)COC(=O)C2(c3cccc(F)c3)CCCC2)c(=O)n(C)c1=O	Pf growth 96h 13µM, Pf growth 48h 7.4µM
CCc1nnc(NC(=O)C2CCCCC2)s1	CHX counter 38.8
C=CCOc1ccc(C(=O)n2cc(C(=O)OC)c3ccccc32)cc1	Pf growth 96h inconclusive
COc1ccc(/C=C/C(=O)NCCSCc2ccco2)cc1	Pf growth 96h 9.3µM, CHX counter 17
N/C(=N\c1nc2ccccc2o1)NC(=O)c1ccccc1F	CHX counter 47.4, Shiga inhibitor 100.0
Cc1ccc(S(=O)(=O)NCC(=O)NCC(=O)OC(C(=O)NC(N)=O)C(C)C)cc1C (centres undefined)	Pf growth 96h inconclusive
COc1ccc(S(=O)(=O)NN(C)C(=O)c2nn(-c3ccccc3)ccc2=O)cc1	Pf growth 96h 5.9µM, Pf growth 48h inconclusive
C/C(=N\NC(=O)c1ccco1)c1ccc(NC(=O)c2cccs2)cc1	CHX counter 64, Shiga inhibitor 130
Cc1ccc2c(Cl)cc(Cl)c(OCC(=O)O)c2n1	none (no result: NS1 inh)
COc1cccc(CNC(=O)CCC2CCCN(C(=O)C3=CC(=O)CC(C)(C)O3)C2)c1 (centres undefined)	Pf growth 96h inconclusive
O=C(O)C1=C[C@H](c2cccs2)C[C@H](OCc2ccc(CO)cc2)O1	none
